# Results from PubChem BioAssay AID687014 (The Scripps Research Institute Molecular Screening Center, 2013).
# Screen size: about 370,000 compounds; about 6,800 (1.8%) were called active. Many of the other results were omitted from the sample, so actives are more common in it than they were. Values without a mark were called inactive.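 Rule for the calls: active = activation above a cutoff set at the mean of all screened compounds plus 3 SD (cut at about 10% in these data); inactive = the rest.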
# Test system: Nuclear hormone receptor DAF-12 (Heterodera glycines), GAL4 fusion
# Assay: hgDAF-12 GAL4 fusion reporter activation – cell-based, luminescence, HEK293, UAS-luciferase, primary screen (AID 687014);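 note: 0% = DMSO wells and 100% = sodium butyrate wells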
# Details: HEK293 GAL4-hgDAF12 UAS-luciferase reporter, agonist luminescence; at 6.8 µM; active compounds read high; normalized to butyrate control
row,SMILES,activation
1,Cn1nc(-c2ccccc2)c(CSc2cccc(Cl)c2)c1Cl,-1.11%
2,COP(=O)(O)CNC(=O)OCc1ccccc1,2%
3,CS(=O)(=O)N(CC(=O)NC1CCCC1)Cc1ccc(F)cc1,-0.56%
4,C/C(=N\NC(=S)Nc1ccc(C)cc1)c1cc2ccccc2o1,0.54%
5,O=C(Nc1nnc(C2CC2)s1)c1ccccn1,12.5% (active)
6,COC(=O)c1ccc(-c2noc(CN(Cc3ccccn3)CC3CCCO3)n2)cc1 (stereo not given),1.07%
7,O=C(N/N=C/c1cccc2cccnc12)[C@H]1C[C@@H]1c1ccccc1,-1.03%
8,COc1ccc2c(c1)O/C(=C\c1ccccc1O)C2=O,13% (active)
9,CCOC(=O)C1=C(C)c2ccccc2OC1C(=O)OCC (stereo not given),12.1% (active)
10,O=C(c1ccc(C(F)(F)F)cc1)C1CCCN(C(=O)c2csnn2)C1 (stereo not given),-0.18%
11,CC1(C(=O)Nc2cccc(Oc3ccccc3)c2)CCN1Cc1ccccc1Cl (stereo not given),-0.38%
12,Cn1cc([N+](=O)[O-])c(C(=O)Nc2ccc3c(c2)OCCO3)n1,5.47%
13,O=C(CN1CCN(c2ccc(O)cc2)CC1)Nc1ccc(-c2ccccc2)cc1,0.81%
14,C[C@@H]1CN([C@H](C)CO)C(=O)CCCn2cc(nn2)CO[C@H]1CN(C)C(=O)Nc1ccc(N2CCCCC2)cc1,5.88%
15,O=C(Oc1ccc(-c2nc(-c3ccccn3)no2)cc1)c1ccccc1,10.9% (active)
16,COc1ccc(C(=O)O/N=C(\N)c2ccccn2)cc1[N+](=O)[O-],17.4% (active)
17,CC(C)C(=O)Nc1c(C(=O)c2ccc(F)cc2)oc2ccccc12,-0.79%
18,CCN(C(=O)[C@@H](C1CC1)[C@@H](O)c1ccc2ccccc2c1)c1ccccc1,-0.8%
19,CCC1([N+](=O)[O-])COC(c2ccc(C(C)C)cc2)OC1 (stereo not given),12.9% (active)
20,COc1ccc(CC(=O)Nc2cc(S(=O)(=O)N3CCCCC3)ccc2N2CCN(C)CC2)cc1,-1.77%
21,COc1ccc(-n2c(SCC(=O)Nc3ccc4c(c3)OCCO4)nnc2-c2ccc(Cl)cc2)cc1,-1.31%
22,CC(C)CSc1nnc(-c2cccnc2)n1Cc1ccccc1,0.98%
23,O=C(NCc1ccco1)C1CCCN(S(=O)(=O)c2ccc(Cl)s2)C1 (stereo not given),2.01%

row,SMILES,activation
1,CC(=O)Nc1ccc(N2C(=O)C3C4CC(=O)C(c5ccccc54)C3C2=O)cc1 (stereo not given),-0.45%
2,COC(=O)[C@]1(C#N)CC(=O)N(CC2CCCCC2)[C@@H]1c1ccccc1,1.35%
3,Clc1ccc(-n2c(COc3ccccc3)nnc2SCc2nc3ccccc3[nH]2)cc1,0.78%
4,COC(=O)[C@]12C[C@H](CC(=O)NCc3ccccc3)C(=O)N(Cc3ccccc3)C1=C[C@H](COCc1ccccc1)O[C@@H]2C,-0.41%
5,COc1ccc(NC(=O)CN(Cc2ccccc2)S(C)(=O)=O)cc1OC,0.79%
6,CCOc1ccc(/C=N\NC(=O)c2c(C)nc3cc(C)ccn23)cc1,-0.25%
7,O=C(c1ccc(Cl)cc1)n1cnc2ccccc21,0.03%
8,O=C(Nc1ccccc1)Nc1nnc(COc2ccccc2F)s1,-2.63%
9,COc1ccc(-c2csc3nc(-c4ccccc4F)oc(=O)c23)cc1OC,-0.2%
10,Nc1nc2c(ncn2[C@@H]2O[C@H](C(=O)N[C@H](Cc3ccccc3)C(=O)NCC3CCCCC3)[C@@H](O)[C@H]2O)c(=O)[nH]1,-0.41%
11,O=C(CSc1nnc(-c2ccccn2)n1-c1ccccc1)Nc1ccc2cn[nH]c2c1,6.78%
12,O=C(C(NS(=O)(=O)c1cccc2nsnc12)c1ccccc1)N1CCN(c2ccccc2)CC1 (stereo not given),0.47%
13,COc1ccc(-c2cc(-c3nnc(SCC(=O)Nc4cccc5ccccc45)n3N)[nH]n2)cc1,-0.33%
14,Cc1cccc(NC(=O)c2cccc(C(=O)Nc3cccc(C)c3C)n2)c1C,-1.93%
15,CC(=O)Nc1cccc(C(=O)OCC(=O)c2ccc3c(c2)OCO3)c1,17.4% (active)
16,O=C1c2ccccc2C(c2nc3ccccc3[nH]2)N1c1ccccc1 (stereo not given),5.38%
17,CN1CCN(c2ccc(NC(=O)c3ccccc3)cc2)CC1,10.5% (active)
18,COC[C@@H]1CCCN1c1ccc2c(c1)O[C@H](C)CCN(C1CC1)S2(=O)=O,1.95%
19,O=C(NCCc1c[nH]c2ccccc12)c1cc2ccccc2oc1=O,14.6% (active)
20,CC(C)(C)OC(=O)N[C@H](C(=O)OC(C)(C)C)c1ccc(Br)cc1,2.51%
21,CN1C(=O)c2cc(NS(C)(=O)=O)ccc2OC[C@@H]2O[C@@H](CC(=O)NCc3ccc(-c4ccccc4)cc3)CC[C@H]21,-3.14%
22,Cc1cccc(N2O[C@H]3C=CC2CCCC3)n1,-0.73%
23,N[C@@H](Cc1ccccc1)C(=O)N1CCOCC1,0.96%

row,SMILES,activation
1,O=[N+]([O-])c1ccc2c(c1)Nc1nc3ccccc3nc1N2,27.2% (active)
2,COc1ccc(S(=O)(=O)N(C)C)cc1NC(=O)CSc1ncccn1,1.65%
3,Cc1nc2ccc(S(=O)(=O)N(C)CC(=O)NC(C)c3ccccc3)cc2s1 (stereo not given),-1.17%
4,O=C(NNC(=S)NC1CCCCC1)c1ccccc1Cl,-1.15%
5,CCN(C(=O)CSc1cccc[n+]1[O-])c1ccccc1,-0.46%
6,O=C(Nc1ccc2c(c1)OCO2)C1CC(c2c(F)cccc2Cl)=NO1 (stereo not given),7.76%
7,OCCN1CCN(c2ncnc3c2ncn3[C@H]2CN(Cc3ccco3)C[C@@H](CO)O2)CC1,0.95%
8,CC(C)[C@H]1COCCS(=O)(=O)N1Cc1ccccc1-c1cccc2c1sc1ccccc12,2.06%
9,CS(=O)(=O)N1CCC(C(=O)N2CCN(c3ccccc3)CC2)CC1,-2.01%
10,O=C(CSc1nnc(-c2ccco2)o1)NCC(=O)c1ccccc1,-1.52%
11,Cc1cc(C)cc(N(CC(=O)NC2CCCC2)C(=O)CCC(=O)Nc2cc(C)on2)c1,-1.1%
12,Cc1ccc(C(=O)NC(=S)Nc2ccccc2C)cc1,12.1% (active)
13,C=CC1=CCN(S(=O)(=O)C(C)(C)C)[C@@H]1CCO,1.1%
14,Cc1nc(CNc2ncnc3ccc(-c4ccc5c(c4)OCO5)cc23)cs1,1.56%
15,Cc1c(Br)c([N+](=O)[O-])nn1CC(=O)N1CCN(Cc2ccccc2)CC1,4.33%
16,O=Cc1cn(CCOc2ccc(F)cc2)c2ccccc12,-2.45%
17,O=C(NCCc1ccc(C(F)(F)F)cc1)c1ccc2c(c1)OCO2,0.07%
18,CN(CCc1ccccc1)C(=O)Cn1nc(-c2ccccc2)ccc1=O,1.22%
19,O=C(Nc1ccccc1F)c1ccc(S(=O)(=O)N2CCCCCC2)cc1,4.61%
20,O=C(COC(=O)c1ccc(F)cc1)NCCCc1ccccc1,-2.09%
21,COc1ccc(C(=O)COC(=O)C(O)c2ccccc2)c(OC)c1 (stereo not given),10.7% (active)
22,Cc1ccc(C2=CCN(C)C(=O)N2c2ccc(Cl)cc2)cc1,7.34%
23,COc1ccc(-n2c(SCC(=O)Nc3ccccc3-c3ccccc3)nnc2-c2cccnc2)cc1,0.21%

row,SMILES,activation
1,O=C(Nc1ncccc1O)c1ccc(S(=O)(=O)N2CCCC2)cc1,26.2% (active)
2,COc1ccc(C(=O)NCC[N+](C)(C)C)cc1,-0.85%
3,COc1ccc(OC)c(CNC(=O)CCc2nc(-c3cccs3)no2)c1,-2.24%
4,Cc1csc(SCC(=O)Nc2ccc(C)c(S(=O)(=O)N(C)C)c2)n1,0.79%
5,O=C(Nc1cccc(Cl)c1)c1cncn1-c1ccc(F)cc1,1.29%
6,NC(=O)c1c(NC(=O)c2ccccc2)sc2c1CCCC2,13.5% (active)
7,CCOC(=O)c1nnn(CC(=O)Nc2cccc(F)c2)c1C(=O)OCC,-0.57%
8,COc1ccc(CCNC(=O)NS(=O)(=O)c2ccc(C)cc2)cc1OC,-1.2%
9,CCc1ccc(CN2C(=O)c3ccccc3C2C(=O)NCC2CCCO2)cc1 (stereo not given),0.15%
10,CC(C)(C)c1nnc(NC(=O)C2c3ccccc3Oc3ccccc32)s1,0.43%
11,O=C(CN1CCC(NC(=O)NCc2ccccc2)CC1)Nc1ccc2c(c1)OCCO2,1.23%
12,COc1ccc(OC)c(CNC(=O)c2cc(=O)[nH]c3ccc(S(=O)(=O)N4CCCC4)cc23)c1,5.76%
13,COc1ccc(/C(N)=N/OC(=O)CCCc2ccccc2)cc1,-0.4%
14,Cc1cc(NS(=O)(=O)c2ccc(NC(=O)CSc3nnc(-c4ccc(C(C)(C)C)cc4)n3Cc3ccco3)cc2)nc(C)n1,0.44%
15,COC(=O)c1cc2c(c3c4cc(F)ccc4n(S(=O)(=O)c4ccccc4)c13)C(=O)N(Cc1ccccc1OC)C2,0.57%
16,Brc1ccc(/C=N/N2CCN(C3c4ccccc4-c4ccccc43)CC2)s1,0.61%
17,c1csc(-c2nnc(COc3ncnc4sccc34)o2)c1,1.72%
18,Cn1c(-c2ccco2)nc2cc3ccccc3cc21,19.3% (active)
19,Oc1ccc(-c2cccc(-c3ccc(O)cc3)c2)cc1,7.62%
20,CCSc1nnc(NC(=O)c2ccc(C)cc2)s1,14.4% (active)
21,COC(C(=O)Nc1ccc(S(=O)(=O)Nc2ccc(C)c(C)c2)cc1)c1ccccc1 (stereo not given),-3.51%
